Out of some 220,000 compounds screened, about 8,200 (3.7%) were called active. For the sample, actives were picked, then their nearest neighbours and some compounds at random. A number with no mark means an inactive call.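 The calls were made as follows: active = compounds that reduced the stress-induced luciferase reporter signal by more than about 70% of percent inhibition (limit read from the data); inactive = the rest.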

This assay in a line: inhibitors of CHOP promoter induction, primary screen, cell-based, unfolded protein response, luciferase reporter (AID 2732).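 Also: 0% = tunicamycin plus vehicle and 100% = wells without tunicamycin.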 The note with it: CHO-K1 CHOP-promoter luciferase, tunicamycin-induced, 15-18 h; at 10 µM; stronger effect = higher value.
As for `CN(c1ccccc1)S(=O)(=O)c1ccc(Cl)c(C(=O)OCC(=O)NCc2ccco2)c1`, the inhibition – broadly, the change of the read-out against control, counted positive when it falls – was 29.9%.
For `C=CCn1c(Oc2ccc(C(=O)OC)cc2)nc2c1c(=O)n(C)c(=O)n2C`, the inhibition was 3.03%.
For the compound `Cc1cccc(OCC(=O)NC(=S)Nc2ccccc2N2CCOCC2)c1`, the inhibition was 47.7%.
In the case of `CCOC(=O)c1sc(NC(=O)CSc2nnc(-c3ccco3)o2)c(C(=O)OCC)c1C`, the inhibition is 19.2%.
For `CCC(C)Sc1nc(C)nc2c1c(=O)n(C)c(=O)n2C` (stereo unspecified), the inhibition is 82.4% (active).
Take `CC1CN(c2nc(Nc3ccccc3)nc(N)c2[N+](=O)[O-])CC(C)O1` (stereo unspecified): the inhibition was 9.58%.
As for `O=C1CCC(=O)N(O)CCCCCNC(=O)CCC(=O)N(O)CCCCCNC(=O)CCC(=O)N(O)CCCCCN1`, the inhibition is 3.7%.
Then `N#CC1=C(N)Oc2c(ccc3cccnc23)C1c1ccncc1` (stereo unspecified), with -1.42%; and `O=C(c1ccc(=O)oc1)N1CCC(C(O)(c2ccccc2)c2ccccc2)CC1`, with 18.9%; and `CC(Nc1nc(N2CCCC2)nc2ccccc12)c1ccccc1` (stereo unspecified), with 34.2%.
In the case of `c1ccc(-c2oc3ncnc(N4CCOCC4)c3c2-c2ccccc2)cc1` it was 57.6%; in that of `CN1CCc2ccccc2C1Cc1ccccc1NC(=O)c1sc2ccccc2c1Cl` (stereo unspecified), 24.9%; in that of `Cc1ccc(-c2nn(-c3ccccc3)cc2/C=C/C(=O)Nc2cccc(S(N)(=O)=O)c2)cc1`, 88.3% (active).
With `Cc1ccc(-n2cnc3ncnc(-c4ccccc4)c32)cc1`, the inhibition was -3.5%.
On to `COc1ccccc1Nc1nc(N)nc(CSC(=S)N2CCOCC2)n1`, for which the inhibition was 9%.
With `CSc1sc(C(=O)NC(=O)NCc2cccnc2)c(C)c1-c1ccon1`, the inhibition was 28.4%.
As for `N/C(=N\S(=O)(=O)c1cc(C(F)(F)F)cc(C(F)(F)F)c1)c1cccs1`, the inhibition is 34.7%.
In the case of `Cc1nc(/N=C(\N)NC(=O)NC2CCCCC2)nc2ccccc12`, the inhibition is 33.5%.
Then `O=C(NCCN1CCN(Cc2ccccc2)CC1)c1cc2c(=O)[nH]c3ccccc3c2s1`, with 21.6%; and `O=C(Nc1cccnc1)c1cc([N+](=O)[O-])ccc1Cl`, with -9.19%.
For the compound `CSCCC(NS(=O)(=O)c1ccc2c(c1)oc(=O)n2C)C(=O)NCc1ccccc1` (stereo unspecified), the inhibition was 18.5%.
As for `C/C=C(/C)C(=O)O[C@@H]1c2cc3c(c4c2[C@@]2(CO4)C(=O)C(OC)=C(OC)C=C2C[C@@H](C)[C@H]1C)OCO3`, the inhibition is 2.19%.
On to `O=C(O)Cc1csc(NC(=O)CSc2nnnn2-c2ccc(O)cc2)n1`, for which the inhibition was -5.01%.
Regarding `COCCn1c(C)cc(C2=NNC(=Nc3ccc(F)cc3)SC2)c1C`, the inhibition is -7.2%.
As to `COc1ccc(Cl)cc1CSc1ncn[nH]1`, the inhibition was -7.32%.
In the case of `Cc1ccc(C(=O)Nc2nnc(-c3cccs3)s2)cc1C`, the inhibition is 48.9%.
Consider `COc1ccc(/C=C/C(=O)Nc2ccc(C)cc2)cc1S(=O)(=O)N1CCOCC1`, for which the inhibition is -1.01%.
As for `CCC(CC)C(=O)N1CC(=O)Nc2ccc(Br)cc2C1c1ccccc1` (stereo unspecified), the inhibition is 81.3% (active).
Consider `Cc1cc(-n2cnc(-c3cn(C)nc3C)n2)no1`, for which the inhibition was -11.3%.
In the case of `Cc1ccc(NC(=O)C/C(N)=N/O)cc1Cl`, the inhibition is 1.88%.
Take `COC(=O)c1ccc(C2C(Oc3ccccc3C)C(=O)N2CCc2ccc(OC)c(OC)c2)cc1` (stereo unspecified): the inhibition was 18.6%.
With `CCC(C)NC(=O)C1c2ccccc2Oc2ccccc21` (stereo unspecified), the inhibition is -5.78%.
Take `CCOC(=O)c1nnn2c3ccccc3c(=O)n(C)c12`: the inhibition was 8.91%.
In the case of `Cc1ccc(CNC(=O)CC2Sc3ccccc3NC2=O)cc1` (stereo unspecified), the inhibition was -5.1%.
For `COC(=O)c1cc(NC(=O)c2cc(C(C)(C)C)nn2Cc2cccc(C)c2)ccc1N1CCOCC1`, the inhibition is 42.8%.
`CCOC(=O)c1cnc(-c2ccccc2)nc1Oc1ccc(C)cc1`: the inhibition is 16.8%.
For the compound `Cc1ccc(-c2c[n+](CC(=O)Nc3ccccc3)c3n2CCC3)cc1`, the inhibition was 16.6%.
Take `O=C(CSc1cccc2cccnc12)N/N=C/c1cccnc1`: the inhibition is 42.7%.
For `Cc1ccc(-c2nnn(CC(=O)N(Cc3ccco3)C(C(=O)NC(C)(C)C)c3ccncc3)n2)o1` (stereo unspecified), the inhibition was 6.52%.
With `Cc1ccc(NC(=S)N2CCCC(c3ccccc3)=N2)cc1`, the inhibition is 16.8%.
As to `Cn1nnc(NC(=S)NC(=O)c2ccccc2)n1`, the inhibition was 17.2%.
`Cc1nc2cccnc2nc1C`: the inhibition is -3.08%.
For `Cc1ccc(-n2ncc3c(N4CCN(c5ccc(F)cc5)CC4)ncnc32)c(C)c1`, the inhibition was 83.8% (active).
Turning to `Cc1ccccc1OCC(O)CN1CCN(c2ccccn2)CC1` (stereo unspecified), the inhibition was 15.9%.
For `O=C1/C(=C/c2ccc3c(c2)OCO3)CCC/C1=C\c1ccc2c(c1)OCO2`, the inhibition was 10.8%.
Take `CCOC(=O)c1c(NC(=S)NC)sc2c1CCCC2`: the inhibition is 14.4%.
For `FC(F)(F)c1ccnc(Oc2ccc(C3=NCCS3)cc2)c1`, the inhibition is 1.85%.
Consider `Cc1ccc(S(=O)(=O)NC(=O)N2CCCN(Cc3ccc(F)cc3)CC2)cc1`, for which the inhibition was 9.07%.
In the case of `CCNS(=O)(=O)c1ccc(NC(=O)Nc2cccc(OC)c2)cc1`, the inhibition was -10.9%.
In the case of `CCOC(=O)/C=C/CN(C(=O)OC(C)(C)C)S(=O)(=O)N1CC=CC1` it was 0.06%.
For the compound `COc1cccc(C(=O)Nc2nc3ccc(S(C)(=O)=O)cc3s2)c1`, the inhibition is 8.18%.
Then `Cc1noc(C)c1COc1ccc2ccc(=O)oc2c1`, with 2.13%.
In the case of `Cc1ccc(N2C(=O)CC(Nc3cccc4ccccc34)C2=O)cc1` (stereo unspecified) it was 74.7% (active); in that of `CCCc1c(C(=O)Nc2ccc(F)cc2)cnn1-c1ccccc1`, 14.9%.
On to `COc1ccccc1C1CCN(C(=S)Nc2ccc(Br)cc2)CC1`, for which the inhibition is 26.5%.
As for `CCn1cc(C(=O)NCC2COc3ccccc3O2)c2cc(OC)c(OC)cc2c1=O` (stereo unspecified), the inhibition is 19.1%.
Consider `COc1ccc(OCC(=O)Nc2nnc(-c3ccco3)s2)cc1`, for which the inhibition was 28.2%.
On to `CCN1C(=O)/C(=C\N2CCN(c3ccccc3)CC2)SC1=S`, for which the inhibition is 23.4%.
In the case of `CCc1nc(NCCO)c(C#N)c2c1CCCC2`, the inhibition is 17.2%.
`COc1ccc2[nH]cc(/C=C(/C#N)S(=O)(=O)c3ccccc3)c2c1`: the inhibition was 70.3% (active).
Take `CC(=O)/C(=N\Nc1ccc(Cl)cc1Cl)Sc1cccc2cccnc12`: the inhibition is 93.6% (active).
In the case of `Cc1ccccc1-c1nnn(CC(=O)c2ccc(S(=O)(=O)N3CCCC3)cc2)n1`, the inhibition was 76% (active).
Regarding `CCN(CC)CCCNC(=O)CCc1ccccc1`, the inhibition was 0.68%.
With `O=C(COc1ccc([N+](=O)[O-])cc1Cl)Nn1cnnc1`, the inhibition is -0.23%.
`CCC(=O)N1CCCc2ccccc21`: the inhibition is -4.19%.
For `COc1ccc(CC(=O)Nc2ccc(C(=O)NC(C)(C)C)cc2)cc1`, the inhibition is 19.1%.
For `CCCCCCCN=C(C)c1ccccc1O`, the inhibition is -7.28%.
`Fc1ccc(/C=N/Nc2nc(-c3cccnc3)nc3ccccc23)cc1`: the inhibition was 1.02%.
As for `COc1ccc(CCN2C(=O)N(c3ccc(OC)cc3)C(=O)C2CC(=O)Nc2ccc(OC)cc2)cc1` (stereo unspecified), the inhibition is -32.7%.
As for `COc1ccc(OC(C)C(=O)NCCc2nc3ccccc3[nH]2)cc1` (stereo unspecified), the inhibition is 12.8%.
`COc1ccc(-c2nc(CS(=O)CC(=O)N3CCc4ccccc4C3)c(C)o2)cc1` (stereo unspecified): the inhibition was 86.5% (active).
As for `CCO[C@@H]1OC(C(=O)NC2CC2)=C[C@H](C)[C@H]1CCCO`, the inhibition is 0.64%.
As to `Cc1nc2ccccc2nc1N/N=C/c1ccc(O)cc1O`, the inhibition is 74.5% (active).
As to `N#Cc1ccc(C(=O)Nc2cccc3cccnc23)c(F)c1`, the inhibition was -2.37%.
Regarding `CCCSc1nc2c(c(=O)n(C)c(=O)n2C)n1Cc1ccc(C)cc1`, the inhibition was 77.2% (active).
Consider `O=C1C=C(c2ccc(Cl)cc2)C(=O)N1Nc1ccccc1`, for which the inhibition is 108% (active).
For `Cc1cccc(S(=O)(=O)CC(=O)Nc2nc(-c3ccccc3)cs2)c1`, the inhibition was -8.42%.
For the compound `CNC(=O)c1nnc(Cc2ccc(Cl)cc2)o1`, the inhibition is 84.2% (active).
On to `O=C(CSc1ccccc1)Nc1nnc(/C=C/c2ccccc2)s1`, for which the inhibition is 88.6% (active).
For `COC(=O)/C=C(\Oc1ccccc1)C1(O)CCCCC1`, the inhibition was 7.27%.
For `O=C(C(Cl)Cl)N1CCN(c2ccccn2)CC1`, the inhibition is 23.1%.
Then `CCOC(=O)N1CCN(c2c(NCCN3CCN(c4ccccc4F)CC3)c(=O)c2=O)CC1`, with 18.8%; and `N/C(=N\OC(=O)CCCC(=O)O)c1ncc(C(F)(F)F)cc1Cl`, with 6.09%.
On to `CCn1c2ccccc2c2cc(NC(=O)Nc3ccc([N+](=O)[O-])cc3C)ccc21`, for which the inhibition is 31.1%.
As to `O=S(=O)(c1ccc(F)cc1)N1CCN(Cc2ccccc2C(F)(F)F)CC1`, the inhibition was 88% (active).
Take `COc1ccc2oc(N)c(C=O)c(=O)c2c1`: the inhibition is 13.1%.
As to `Cc1ccc(-c2nn(-c3ccccc3)cc2/C=N/NC(=O)c2ccc3c(c2)OCO3)cc1`, the inhibition is 22.2%.
Then `CCOc1cc2[nH]c(=S)n(Cc3ccc(C(=O)NCCOC)cc3)c(=O)c2cc1OCC`, with 9.91%; and `CC(C)(C)C(=O)NC(NC(=S)Nc1ccc(S(N)(=O)=O)cc1)C(Cl)(Cl)Cl` (stereo unspecified), with -6.4%.
Then `CCOc1ccccc1C(=O)NCCCn1ccnc1`, with -4.75%.
In the case of `C=CCOc1nc2c(c(=O)n(C)c(=O)n2C)n1Cc1ccc(Cl)cc1Cl`, the inhibition is 93.2% (active).
Consider `O=C(Nc1nc2ccc(S(=O)(=O)N3CCCC3)cc2s1)C1CCCO1` (stereo unspecified), for which the inhibition was 9.58%.
In the case of `COc1cc(C)c(Cl)cc1S(=O)(=O)n1ccnc1` it was 14.6%; in that of `Cc1ccc(C2=NN(C)c3nc4ccccc4n3C2)cc1`, 86.3% (active); in that of `Cc1nc2cc(NC(=O)Nc3cccc(F)c3)ccc2n1C`, -0.84%.
In the case of `CCOCCn1c(-c2ccccc2)nc2ccccc21` it was 5.67%.

These data come from PubChem BioAssay AID2732 (Emory University Molecular Libraries Screening Center, 2010).
